High-throughput results deposited in PubChem BioAssay by The Scripps Research Institute Molecular Screening Center.
The list is not random: actives were taken first. Their share in the collection is about 3.5%.
GPR151 activ = activators of human GPR151, primary screen, cell-based, PathHunter beta-arrestin, luminescence; AID 1508602, 2020; 650,000 compounds, 1% hits; activation, % at 11.2 µM; PathHunter beta-arrestin GPR151 cells; in the data active means activation above about 4.9%;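 further: 0% = median of compound wells and 100% = cells with positive control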
Target sequence (Q8TDV0 whole entry, looked up): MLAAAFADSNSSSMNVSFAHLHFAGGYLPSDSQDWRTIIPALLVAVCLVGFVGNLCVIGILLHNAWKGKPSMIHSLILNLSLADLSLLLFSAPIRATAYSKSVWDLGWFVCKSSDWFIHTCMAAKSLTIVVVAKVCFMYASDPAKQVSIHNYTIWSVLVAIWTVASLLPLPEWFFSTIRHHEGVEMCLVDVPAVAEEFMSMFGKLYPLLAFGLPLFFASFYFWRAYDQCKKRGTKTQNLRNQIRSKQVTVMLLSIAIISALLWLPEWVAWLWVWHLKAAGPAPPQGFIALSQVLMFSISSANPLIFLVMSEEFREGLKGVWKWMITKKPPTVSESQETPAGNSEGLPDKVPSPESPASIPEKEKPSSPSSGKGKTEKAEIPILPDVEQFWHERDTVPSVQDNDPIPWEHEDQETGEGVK
MITF primary = MITF inhibitors, primary screen, biochemical, AlphaScreen, human | Microphthalmia-associated transcription factor (Homo sapiens), O75030 | AlphaScreen MITF homodimerization, bead proximity signal | inhibition, % at 2.6 µM | 650,000 compounds, 0.91% hits; in the data active means inhibition above about 50%;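 further: 0% = vehicle wells with protein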
TEAD-YAP inh = TEAD-YAP interaction inhibition, primary screen, TEAD-YAP interaction inhibitor project, luminescence, HEK-TIYL cells; 640,000 compounds, 1.4% hits; TEAD-Gal4/YAP UAS-luciferase luminescence; AID 1259422, 2018; inhibition, % at 9.12 µM; in the data active means inhibition above about 32%;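 further: 0% = median of test compound wells and 100% = reference inhibitor wells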
FBW7 activator = FBW7 E3 ligase activators, primary screen, biochemical, AlphaScreen, human. F-box/WD repeat-containing protein 7 (Homo sapiens), Q969H0. AlphaScreen FBW7–phospho-cyclin E peptide binding, activator screen. normalized activity (activation), % at 26.1 µM. 650,000 compounds, 0.13% hits; in the data active means normalized activity above about 1.9%;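 further: purified mutant Fbw7 with reduced substrate affinity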
Starred values were filed as active, the others as inactive; ! = not active in a repeat.

Results for Cc1ccc(C2=C/C(=C/c3ccc(Cl)cc3)C(=O)O2)cc1 ?
GPR151 activ: -1; MITF primary: 0; TEAD-YAP inh: 15; FBW7 activator: 0

Results for COc1cccc(OC)c1CN1CCC2(CCC(CNC(=O)c3cccc(F)c3)O2)CC1 (stereo not drawn) ?
GPR151 activ: 0; MITF primary: 19; TEAD-YAP inh: 9; FBW7 activator: 0

What do the screens show for `CCC(C)CCCNc1nnc(SCC(=O)NC2CCCC2)s1` (stereo not drawn)?
GPR151 activ: -1; MITF primary: 21; TEAD-YAP inh: 12; FBW7 activator: 0

Results for COc1cccc(/C=N/NC(=O)c2cc(O)c(O)c(O)c2)c1O ?
GPR151 activ: -2; MITF primary: 46; TEAD-YAP inh: 8; FBW7 activator: 0

How did COc1ccc(-c2nsc3c(N4CCCCC4)ncnc23)cc1 do in these assays?
GPR151 activ: -1; MITF primary: -12; TEAD-YAP inh: 83*; FBW7 activator: 0

How did COc1ccc2cc(CN(Cc3ccco3)C(=O)Nc3ccccc3OC)c(=O)[nH]c2c1 do in these assays?
GPR151 activ: -1; MITF primary: 16; TEAD-YAP inh: 54*; FBW7 activator: 0

Results for c1cc2c(cc1CN1CCCCC1)OCO2 ?
GPR151 activ: 1; MITF primary: 1; TEAD-YAP inh: 0; FBW7 activator: 0

How did COc1cccc(NS(=O)(=O)c2cc(C(=O)N3CCCC3)ccc2NCCc2ccc(OC)c(OC)c2)c1 do in these assays?
GPR151 activ: 0; MITF primary: 8; TEAD-YAP inh: 4; FBW7 activator: 0

How did COCc1ccc(-c2nccnc2NS(=O)(=O)c2ccc(Cl)cc2)cc1 do in these assays?
GPR151 activ: -1; MITF primary: 18; TEAD-YAP inh: 9; FBW7 activator: 0

How did Cc1ccc(C#N)c(SCC(=O)Nc2ccccc2C(=O)O)n1 do in these assays?
GPR151 activ: -2; MITF primary: -13; TEAD-YAP inh: 33*; FBW7 activator: 0

How did COCCNC(=O)c1ccc2c(=O)n(Cc3ccco3)c(SCC(=O)N3CCN(c4ccccc4)CC3)nc2c1 do in these assays?
GPR151 activ: 0; MITF primary: -7; TEAD-YAP inh: 28; FBW7 activator: 0

What do the screens show for `CSc1nc2c(c(=O)n1-c1ccccc1)C1(CCCC1)Cc1ccccc1-2`?
GPR151 activ: -1; MITF primary: -8; TEAD-YAP inh: -9; FBW7 activator: 0

What do the screens show for `COc1cccc(C(=O)Nc2cc(-c3nc4cc(C)cc(C)c4o3)ccc2C)c1`?
GPR151 activ: 0; MITF primary: 18; TEAD-YAP inh: 2; FBW7 activator: 0

How did COc1ccccc1N(/C=C1\Sc2ccccc2C1=O)C(C)=O do in these assays?
GPR151 activ: 2; MITF primary: 3; TEAD-YAP inh: 79*; FBW7 activator: 0

Results for COc1ccccc1NC(=O)C1CC(=O)OC1(C)C (stereo not drawn) ?
GPR151 activ: 0; MITF primary: 3; TEAD-YAP inh: 1; FBW7 activator: 1

What do the screens show for `O=S(=O)(NNC(=S)NCC1CCCO1)c1cc(Cl)ccc1Cl` (stereo not drawn)?
GPR151 activ: -1; MITF primary: 6; TEAD-YAP inh: 3; FBW7 activator: 0

How did CCCC1=Nc2cc(C(=O)NCCOC)ccc2Sc2ccccc21 do in these assays?
GPR151 activ: 0; MITF primary: 9; TEAD-YAP inh: 51*; FBW7 activator: 0

How did COCC(C)NC(=O)c1ccc(Br)cc1 (stereo not drawn) do in these assays?
GPR151 activ: -1; MITF primary: -5; TEAD-YAP inh: -5; FBW7 activator: 0

What do the screens show for `Cc1cc2c(cc1C)-c1nc3ccccc3cc1C2`?
GPR151 activ: -4; MITF primary: 9; TEAD-YAP inh: 54*; FBW7 activator: 1

Results for CCOC(=O)C1=C(C)NC2=C(C(=O)CC(c3cccs3)C2)C1c1cccs1 (stereo not drawn) ?
GPR151 activ: -1; MITF primary: -1; TEAD-YAP inh: 51*!; FBW7 activator: 0

What do the screens show for `COCCNc1ccc2ncc(-c3cccc(NC(C)=O)c3)n2n1`?
GPR151 activ: 0; MITF primary: 6; TEAD-YAP inh: 56*; FBW7 activator: 0

How did COc1ccc(C(C)=O)c(OC)c1 do in these assays?
GPR151 activ: -1; MITF primary: 18; TEAD-YAP inh: -10; FBW7 activator: 0

What do the screens show for `Cc1ccc(S(=O)(=O)N2CCc3ccccc32)cc1[N+](=O)[O-]`?
GPR151 activ: 2; MITF primary: 13; TEAD-YAP inh: 56*; FBW7 activator: -1

How did C=CCn1c(SC)nc(O)c(CC)c1=O do in these assays?
GPR151 activ: -1; MITF primary: 9; TEAD-YAP inh: 1; FBW7 activator: 1.9*

Results for O=[N+]([O-])c1cc2c(cc1/C=N/Nc1nncc(-c3ccccc3)n1)OCO2 ?
GPR151 activ: 0; MITF primary: -3; TEAD-YAP inh: -2; FBW7 activator: 1

How did OCc1nc2ccc(Cc3ccc4nc(CO)[nH]c4c3)cc2[nH]1 do in these assays?
GPR151 activ: 4; MITF primary: 3; TEAD-YAP inh: 14; FBW7 activator: 0

What do the screens show for `CC(=O)N/N=C/c1ccc(OCC(C)C)cc1`?
GPR151 activ: -1; MITF primary: 10; TEAD-YAP inh: -7; FBW7 activator: 1

Results for CC(=O)c1cccc(-c2nc(NC3CCN(Cc4ccccc4)CC3)c3ncn(C(C)C)c3n2)c1 ?
GPR151 activ: 1; MITF primary: -3; TEAD-YAP inh: 73*; FBW7 activator: 0

What do the screens show for `CCOc1ccc(C(=O)CCNC(CC(=O)O)c2ccccc2)cc1` (stereo not drawn)?
GPR151 activ: 0; MITF primary: 4; TEAD-YAP inh: -10; FBW7 activator: 1

How did O=C(CCl)N1CCN(S(=O)(=O)c2ccccc2)CC1 do in these assays?
GPR151 activ: 0; MITF primary: 11; TEAD-YAP inh: 34*; FBW7 activator: 0

What do the screens show for `Cc1ccc(-c2cccc3cnc(Nc4ccc(-n5cnc(-c6ccccn6)n5)cc4)nc23)cn1`?
GPR151 activ: 0; MITF primary: 28; TEAD-YAP inh: 28; FBW7 activator: 5.7*

Results for Nc1ccc(-c2nc3cccnc3s2)cc1 ?
GPR151 activ: -8; MITF primary: -9; TEAD-YAP inh: 34*; FBW7 activator: 0

Results for c1ccc(-n2cccn2)c(Nc2ccnc(Nc3ccc(N4CCOCC4)cc3)c2)c1 ?
GPR151 activ: 3; MITF primary: 6; TEAD-YAP inh: 40*; FBW7 activator: 0

Results for CCOC(=O)Cn1cnc2c(nnn2Cc2ccccc2F)c1=O ?
GPR151 activ: 0; MITF primary: -6; TEAD-YAP inh: 5; FBW7 activator: 0

Results for COc1cc(NC(=O)c2cccc(-c3ccc(C(=O)NC4CC4)cc3)n2)cc(OC)c1OC ?
GPR151 activ: 1; MITF primary: 6; TEAD-YAP inh: 34*; FBW7 activator: 0

How did Cc1nc(SCc2ccc(OC(C)C)cc2)n[nH]1 do in these assays?
GPR151 activ: -5; MITF primary: 15; TEAD-YAP inh: 95*; FBW7 activator: 0
